Assay results as given in the supplement of paper PMC11417369.
± gives the standard deviation of the averaged measurements. The full ranking holds about 25,000 sequences; the median of “ln(normalized median fluorescence intensity)” is about 7.9, and the highest 2% start at about 11. This excerpt belongs to a sample that is enriched for the highest values.

These sequences were tested on PfAP2-I AP2 domain 3 (GST-tagged) (assay: gcPBM binding intensity (ln(normalized median fluorescence intensity)); higher = stronger DNA binding).
Procedure, shortened: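 Plasmodium falciparum DNA-binding domains carrying a GST tag were expressed in E. coli and applied for 1 h, at about 25 μg on average, to an Agilent 4 × 180k array. The array held primer-extended double-stranded 36-bp intergenic genomic probes together with negative controls, and binding took place in 1× PBS with 1% milk, 0.2 mg/ml BSA, 0.5% salmon testes DNA and 0.03% Triton X-100. An Alexa488 anti-GST antibody detected bound protein, and the array was scanned at 488 nm. Binding intensity is taken as the highest Masliner-normalised natural-log median intensity across replicate spots of either probe orientation.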

Row | Sequence | gcPBM binding intensity (ln)
1 | ATTTATTTTATATGTTGTACAAACATTTTAAAACAT [XGTACX_site6919] | 7.79 ± 0.38
2 | TATATATATATATTCACACATAAATATATGCACCCA [CACACA_site4263] | 11.1 ± 0.68
3 | ATATATTATATTATATGTACTTAAAAAAGTGCAAAG [XGTACX_site318] | 8.485 ± 0.035
4 | TCCTGCCTCTCTTTGGTGCGTTGTAACCCTCGAGGA | 10.3 ± 0.11
5 | TTTTTTTTTTTTTTTTGTACTTATAAAATAACATGT [XGTACX_site134] | 8.13 ± 0.82
6 | AAAAATAAATATATATGTACACATATGTATACAATA [XGTACX_site4692] | 7.65 ± 0.38
7 | AAAAAAAAAAAAAGTACACACTTTTGCGTACATGTA [CACACA_site7449] | 8.06 ± 0.63
8 | TAGTTCTTTTAATTTAGTATTATACAATATTGGAAA [CACACA_negctrl_site521] | 7.49 ± 0.47
9 | ATTCACAAATATATGGTGCATAATATATATATATAT [GTGCAC_site9674] | 11.31 ± 0.078
10 | AATAATCTATATTGTACACACAAAATGGGAAAAAAA [CACACA_site6969] | 8.11 ± 0.73
11 | ATAATCAACATTAGGTGTACAAAATATGTATGTTTT [XGTACX_site6696] | 8 ± 0.59
12 | TAATAATTATTGCACGCACACAAAAACCTATAGATT [CACACA_site2931] | 11 ± 0.67
13 | ATATACATTCTATATACATGCATACTTCATTTTGTG [TGCATGCA_site966] | 8.03 ± 0.85
14 | TTAGTTTATTGGTACTGTACTTTTTTTTTCTCCATT [XGTACX_site8618] | 8.02 ± 0.33
15 | CTTATATTAATTATTACACACATATTTATAAATGCA [CACACA_site6501] | 8.07 ± 0.47
16 | TTTTATAAATACACACGTACGTGTGCATAACGTTTT [XGTACX_site3199] | 9.465 ± 0.092
17 | GTAGACATTATAATGGTGCAAAAAAATTAACAAAAA [GTGCAC_site9891] | 10.9 ± 0.3
18 | AAGAACATATTATATACATGCATAATTCGATAGATT [TGCATGCA_site882] | 7.9 ± 0.69
19 | CCTTTTTCTACTTTCTCACACATATTAAGAATTATA [CACACA_site5621] | 8.29 ± 0.51
20 | CATATGCATACTATACGTACATATGTATATAATATA [XGTACX_site7738] | 8.03 ± 0.42
21 | TAAAAATATTTTCATTGTACATATATATAAATATAT [XGTACX_site1123] | 7.59 ± 0.3

Row | Sequence | gcPBM binding intensity (ln)
22 | TATTTATAAATATGTGTGCACAATTTATTTTATAAT | 11 ± 0.26
23 | TATATATTAAAAATAGTGCAAAATAATATATATATA [GTGCAC_site9716] | 10.78 ± 0.021
24 | ATATTATGTGATTGTGCACACTGGAGATTTTTTTTA [CACACA_site1453] | 10.9 ± 0.17
25 | AATTTTTTTCTCCAAGTGCATTAGAACATTAACGTA [GTGCAC_site9413] | 10.9 ± 0.53
26 | GTACACCTATAATATACACACAACAAATATGCACAT [CACACA_site6603] | 9.64 ± 0.39
27 | ATATTATTATATATAGTGCATATTATTATTTTTATT | 10.2 ± 0.42
28 | AATAATTTTTTAAACACACACACATATATATATATA [CACACA_site95] | 9.32 ± 0.28
29 | GTATAAAAGTAACTAGTGCATTACATATGAATAAAA | 11.4 ± 0.6
30 | CATTATGTACAAAAAGTGCAATATATATTAACACTG | 11 ± 0.43
31 | ATAAATCAAATGCACACACACAAAAAAAAAAAAAAA [CACACA_site6221] | 9.31 ± 0.16
32 | ATCAACATTACATTTAGTACACATATATTTCTATGT [XGTACX_site4436] | 8.16 ± 0.36
33 | ACATGAAACTATAAACGTACATACATACATATATAT [XGTACX_site5011] | 8.09 ± 0.6
34 | AGGTAAAAATGGTAAGTGCATTAATGATAAAAAATG | 11.1 ± 0.18
35 | ATTATTATATATATAACACACATAATTATATACTTA [CACACA_site1563] | 7.89 ± 0.38
36 | ATATATTTGATAAGAGTGCACAAATACATACATACA [GTGCAC_site9704] | 10.94 ± 0.071
37 | AATGAATATAGTACTGAATGTAATTTAAGGTTTTCC [CACACA_negctrl_site1548] | 7.53 ± 0.68
38 | ACAAAGTAAAATAATGCATGTAGGTATACATAATTA [TGCATGCA_site607] | 7.71 ± 0.81
39 | TAAATAAATAAAAATAGTACATAATTATTATTATTA [XGTACX_site4981] | 7.42 ± 0.22
40 | AATATAAGTTTATTAGTGCACAGATAAATATATATT [GTGCAC_site9784] | 11.4 ± 0.23
41 | AAAAAATATAATAATTGTACACATGCACACACAAAT [XGTACX_site1563] | 8.25 ± 0.48
42 | ATTATATATATTTATGCACACAAAATATATTATATA [CACACA_site9244] | 9.78 ± 0.3

Row | Sequence | gcPBM binding intensity (ln)
43 | TTTATTTATCTTTACGCACACACTTGCATGTACAAA [CACACA_site1118] | 9.455 ± 0.021
44 | TAATTAGATTATTTTTGTACATATTATTATAGGTTA [XGTACX_site2077] | 7.59 ± 0.26
45 | TTATTAAATTTTTTTTGTACTTATATATATATATAT [XGTACX_site2443] | 9.23 ± 0.18
46 | ATATATAAATATATTTGTACATATAATATGTATTAT [XGTACX_site8820] | 7.75 ± 0.47
47 | AAAAAAAAGTTGTAAGTGCATGTATATAATAATATT | 8.42 ± 0.54
48 | ATGCTTATTATTTATTGTACTGAATAAATATATCTG [XGTACX_site4483] | 7.79 ± 0.46
49 | ATAATGAACAAAGTAGTGCACTTTCCTTATCTTTTC | 11.4 ± 0.26
50 | ATGAAACACTCCATAGTGCAAAATATATATTATATT | 10.27 ± 0.057
51 | TATGTATATATTTGTGCACACCAAAGTTTGATTTTA [CACACA_site1861] | 10.71 ± 0.014
52 | ATGAAATATTTATTTGTGCACTTAATTTGTTGGAAA | 11.2 ± 0.21
53 | GAATGAATGATAAATTTTTTTTTCTTTTTTTTTTTG [CACACA_negctrl_site333] | 7.09 ± 0.59
54 | AATTTTTTTTTTTTTTTTTTTTATATATGTGTGTGT [XGTACX_negctrl_site129] | 7.59 ± 0.28
55 | CATAAATCAGCCATAACACACATACCTATATACATA [CACACA_site6324] | 7.75 ± 0.57
56 | TATGAAGTACACAATACACACTAATTATATATAAAT [CACACA_site5444] | 7.88 ± 0.28
57 | AAATAAAAATTAAAAAAATAGAAACGAATTGAATGC [TGCATGCA_negctrl_site365] | 7.83 ± 0.64
58 | TAATTTCTTAGGTATTGTACAAATATTATATGATAT [XGTACX_site256] | 7.55 ± 0.59
59 | ATATTTTCTTTTTAAAGTACATATTTGATTACAATA [XGTACX_site8414] | 7.66 ± 0.5
60 | TGCATAATTAAAAATGGTACACTGTATTTATAATAT [XGTACX_site1575] | 7.95 ± 0.61
61 | TGTACACCCAGAAATGCACACACATATATATATATA [CACACA_site8716] | 9.54 ± 0.18
62 | TTAGTAAATACATTTGCACACATTATTTTTTAACAT [CACACA_site5448] | 9.36 ± 0.11
